Shown are actives, neighbours in structure and some others; about 3.8% of the full set was active somewhere.
PrP 5UTR inh – inhibition of PrP 5' UTR reporter expression; cell-based PrP 5' UTR mRNA reporter, plate reader; AID 488862; inhibition, % (concentration not given with the values); 0.35% of 340,000 active; in the data active means inhibition above about 52%; further: 0 = median of the neutral control wells
FBA Mtb inh – Mtb fructose-bisphosphate aldolase inhibition; P9WQA3; purified M. tuberculosis FBA, fluorescence read-out; inhibition, % at 1 µM; 2.3% of 360,000 active; AID 588726;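 further: 0% = vehicle and 100% = reference inhibitor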
Target sequence (P9WQA3 whole entry, looked up): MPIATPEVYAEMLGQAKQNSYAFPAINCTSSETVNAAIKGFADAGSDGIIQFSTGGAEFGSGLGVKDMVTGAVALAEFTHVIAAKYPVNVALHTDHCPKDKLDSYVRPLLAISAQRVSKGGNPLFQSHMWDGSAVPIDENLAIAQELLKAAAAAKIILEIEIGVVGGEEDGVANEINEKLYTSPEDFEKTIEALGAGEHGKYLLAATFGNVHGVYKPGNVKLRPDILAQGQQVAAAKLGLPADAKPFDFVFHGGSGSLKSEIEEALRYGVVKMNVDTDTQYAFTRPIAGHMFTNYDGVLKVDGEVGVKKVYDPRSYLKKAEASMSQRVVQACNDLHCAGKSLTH
PrPC surface inh – cell surface PrPC inhibition, primary TR-FRET screen. TR-FRET read-out. inhibition, % at 13.8 µM. 0.43% of 370,000 active; in the data active means inhibition above about 24%; further: 0% = median of the test wells and 100% = reference compound wells
Mtb hypoxia rep – reduces hypoxia-regulated biosensor signal in M. tuberculosis; M. tuberculosis hypoxia-regulated fluorescent reporter, fluorescence; fluorescence inhibition, % (test concentration not listed); 0.1% of 300,000 active; AID 1159583; in the data active means fluorescence inhibition mostly above about 23%, no sharp cut-off; inactive means mostly below about 17%
GDH-TPI counter-1 – counter-screen for M. tuberculosis FBA inhibitors: GDH-TPI coupled enzymes; GDH-TPI coupled enzyme counterscreen, NADH absorbance; inhibition, % at 4.8 µM; 1.2% of 360,000 active; AID 588335; in the data active means inhibition above about 30%;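 further: 0% = DMSO wells and 100% = wells lacking the enzyme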
Yp Topo-I inh – Y. pestis Topo-I inhibition via cleavage products | Y. pestis Topo-I cleavage product accumulation, plate reader | activity, % at 10 µM | 0.064% of 360,000 active | AID 504884; in the data active means activity above about 50%, passing the limit was not always enough
Mtb FBA confirm – confirmation of M. tuberculosis fructose-bisphosphate aldolase inhibitors | shares compounds with FBA Mtb inh | inhibition, % at 1 µM | 78% of 5,600 active | purified M. tuberculosis FBA, fluorescence read-out;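 further: 0% = vehicle wells and 100% = reference inhibitor wells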
GDH-TPI counter-2 – inhibits GDH-TPI coupling enzymes, flagging Mtb FBA hits; 81% of 5,600 active; shares compounds with FBA Mtb inh; inhibition, % at 1 µM; GDH-TPI coupled enzyme counterscreen, fluorescence; in the data active means inhibition above about 10%
An asterisk follows results filed as active; nt = no result given; + = active, no number. Unless noted, no stated cut-off is given here; in the data, active means inhibition above about 27%; inactive means the rest.

SMILES	PrP 5UTR inh	FBA Mtb inh	PrPC surface inh	Mtb hypoxia rep	GDH-TPI counter-1	Yp Topo-I inh	Mtb FBA confirm	GDH-TPI counter-2
NC(=O)c1ccccc1NS(=O)(=O)Cc1ccc(Cl)cc1	5.0	69.8*	3.0	4.0	-5.8	-3.5	-8.6	-7.9
O=C(NCc1ccccc1)c1cccc2c1C(=O)c1ccc(C=Cc3ccccc3)cc1S2(=O)=O	nt	nt	nt	9.6	nt	nt	nt	nt
CC(=O)Oc1ccc2c(C)cc(=O)[nH]c2c1	-12.4	58.1*	1.8	14.1	8.2	2.7	9.9	-2.6
Cn1c(=O)n(C)c2cc(S(=O)(=O)Nc3ccccc3C(=O)O)ccc21	-11.4	28.9*	-6.0	18.4	10.6	2.8	+	+
O=C(O)c1ccccc1Nc1ccnc(Cl)n1	-33.7	27.8*	-5.6	-3.1	10.1	6.1	+	143.9*
COc1cccc(-c2ccc(C#N)c(OC(=O)c3ccc(Cl)cc3)n2)c1	-9.5	95.1*	-5.7	5.1	21.3	3.5	135.3*	106.1*
COc1ccc2c(c1OC)C(=O)N(c1ccccn1)C2	-92.0	44.6*	-3.1	11.2	0.6	-1.9	114.6*	105.8*
Cc1ccc(C2=CC(c3ccc(C)cc3)n3ncnc3N2)cc1 (stereo unspecified)	2.9	34.9*	-8.9	19.3	12.6	29.9	118.8*	95.3*
Cc1cc(C)c(C)c(C(=O)c2ccccc2C(=O)O)c1C	-33.7	-2.3	8.2	12.1	-1.2	-12.9	nt	nt
Cn1c(CN2CCOCC2)nnc1SCC(=O)Nc1cc(Cl)ccc1Cl	-5.2	27.0*	-3.6	-5.9	-5.7	-2.3	1.4	-9.2
Cc1nc(NC(=O)c2ccc([N+](=O)[O-])cc2Cl)sc1C(=O)N(C)C	-4.8	90.7*	-13.7	-6.7	12.9	-5.7	+	162.3*
COc1ccc(C2=NN(c3ccc(C=O)cc3)C(c3ccccc3)C2)cc1 (stereo unspecified)	nt	nt	nt	5.7	nt	nt	nt	nt
CC(=O)Nc1nc(COc2ccccc2)cs1	-57.2	0.8	11.0	4.7	1.8	3.2	nt	nt
COC(=O)C1=CN(C2CC2)C=C(C(=O)OC)C1c1ccc(C(=O)OC)cc1	-7.4	44.4*	-3.0	-6.2	-0.9	-1.3	-1.2	-2.4
N#Cc1nc(-c2ccco2)oc1NCc1ccc(F)cc1	-12.7	39.7*	0.6	15.6	3.1	0.0	102.7*	84.0*
Cc1cc(=O)oc2c(C)c(OCC(=O)N3CCN(c4ccccc4)CC3)ccc12	-17.5	3.6	3.9	6.3	19.9	7.9	nt	nt
COC(=O)C1=CNC=C(C(=O)OC)C1c1cccc2ccccc12	-17.8	25.5	-5.1	-2.8	-2.6	-0.1	nt	nt
CC(C(=O)Nc1ccc2ccccc2c1)C1C[C@@]1(C)C(N)c1ccccc1 (stereo partly specified)	nt	nt	nt	12.2	nt	nt	nt	nt
COC(=O)C=Cc1ccccc1S(=O)(=O)N(Cc1ccccc1)Cc1ccco1	nt	nt	nt	18.8	nt	nt	nt	nt
CCN(CC)c1ccc(C=NNc2nc(C)cc(=O)[nH]2)cc1	nt	nt	nt	1.9	nt	nt	nt	nt
Cc1cc(C)cc(Oc2coc3cc(OC(=O)c4cccnc4)ccc3c2=O)c1	-18.9	32.5*	6.5	15.6	4.8	22.4	47.3*	36.1*
CCN(CC)Cc1c(O)ccc2c(-c3ccccc3)cc(=O)oc12	2.0	7.2	-30.5	7.6	18.3	0.8	nt	nt
CC(=O)Nc1ccc2c(c1)[nH]c(=O)c1ccccc12	-16.3	49.8*	-8.1	nt	19.7	4.8	64.3*	44.8*
COc1ccc2nc3c(C)n(C)ccc-3c2c1	24.0	56.9*	0.3	nt	4.1	-12.1	73.4*	49.4*
Cc1ccc(NC(=O)Cn2c(/C=C/c3ccccc3)nc3ccccc32)cc1C	-5.8	29.4*	2.5	-2.8	10.4	4.9	67.7*	53.0*
SMILES	PrP 5UTR inh	FBA Mtb inh	PrPC surface inh	Mtb hypoxia rep	GDH-TPI counter-1	Yp Topo-I inh	Mtb FBA confirm	GDH-TPI counter-2
O=C(NCCCN1CCOCC1)c1c(O)c2cc(Br)cc(Br)c2[nH]c1=O	-4.1	2.9	nt	7.7	0.0	-3.0	nt	nt
O=S(=O)(Nc1cccc2ccccc12)N1CCCC1	15.1	27.6*	8.5	10.7	-4.8	17.5	71.7*	58.9*
C/C(Cl)=C/Cn1c(N2CCCC2)nc2c1c(=O)n(C)c(=O)n2C	-15.8	1.5	9.2	nt	6.2	11.4	nt	nt
COc1ccc(Br)cc1C=Nn1nnnc1N	nt	nt	nt	0.5	nt	nt	nt	nt
COc1cccc(-c2cc(C(F)(F)F)n3ncc(C(=O)O)c3n2)c1	-11.6	1.5	-33.6	6.3	13.7	-8.9	nt	nt
N#Cc1c(-c2cccs2)cc(-c2cccs2)[nH]c1=O	-19.4	8.7	1.8	0.1	-5.5	2.0	nt	nt
Cc1c(C)c2c(OCC(=O)NCC(C)C)cc3c(c2oc1=O)CCC(C)(C)O3	-40.0	57.4*	0.0	-12.6	-7.3	17.1	+	189.5*
COc1cccc2[nH]c(C(=O)NCCCN3CCCC3=O)cc12	-4.4	59.0*	-5.3	4.9	-0.8	-6.8	142.6*	115.5*
CCN(CC)CCN(Cc1cc2cc3c(cc2[nH]c1=O)OCO3)C(=S)NCCCN(C)C	-1.4	35.2*	-2.6	8.1	30.4	-4.6	30.1*	27.8*
CC(C)(CSc1nncn1N=Cc1ccco1)NS(=O)(=O)c1ccc(Cl)cc1	nt	nt	nt	8.2	nt	nt	nt	nt
CCC(C)n1c(-c2cccs2)nc2nc3ccccc3nc21 (stereo unspecified)	2.7	52.5*	-11.2	2.6	12.5	-1.0	101.7*	76.3*
CCc1ccccc1Oc1coc2cc(O)ccc2c1=O	-4.8	30.6*	4.0	9.2	15.2	3.1	110.9*	74.7*
c1cc2c(cc1N1CCCCC1)CNCc1cnnn1-2	nt	-2.8	1.7	nt	nt	nt	nt	nt
CC(CC(=O)Nc1ccccc1-c1ccccc1)=NNC(=O)COc1ccc(C)cc1Br	nt	nt	nt	6.9	nt	nt	nt	nt
CC1Nc2ccccc2C(=O)N1NS(C)(=O)=O (stereo unspecified)	-21.9	50.3*	1.0	2.5	9.6	-3.9	74.0*	60.7*
CN1CCc2c(sc3c2C(=O)NC(c2ccccc2)N3)C1 (stereo unspecified)	-35.5	25.0	-7.7	15.2	8.5	-0.5	nt	nt
CCOC(=O)NN1C(=O)c2ccccc2NC1c1ccc(OC)cc1OC (stereo unspecified)	-19.9	41.6*	5.6	6.5	3.5	5.8	179.9*	143.7*
